A selection: hits, their analogues and other compounds. The true share with any hit is near 6.8%.
C diff HTS – C. difficile growth inhibitors, primary screen, HTS; Clostridium difficile clinical isolate growth, OD600, 24 h; stronger effect = lower value; growth activity, negative = inhibition, % at 16 µg/mL (by protocol); actives 0.25% (n = 86,000);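 active = mean growth activity at or below -80% and every replicate also at or below -80%; inconclusive = mean at or below -80% but some replicate above -80%; inactive = mean growth activity above -80%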;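 note: 0% = DMSO wells and -100% = levofloxacin 16 µg/mL wells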
Pf Dd2 inh – P. falciparum Dd2 growth inhibitors, primary screen, SYBR Green fluorescence, single dose replicates. 72 h; stronger effect = lower value. AID 1159554, 2015. actives 2.3% (n = 94,000). activity change, % at 10 µM; in the data active = activity change below about -80%; inconclusive = no clear call, values can overlap the other calls
T cruzi growth-1 – T. cruzi intracellular proliferation inhibitors, primary screen, cell-based, beta-gal Tulahuen parasites, NIH3T3 host, luminescence; T. cruzi beta-gal in NIH3T3, GalScreen luminescence, 90 h; inhibition, % at 8.34 µM; actives 5.9% (n = 77,000); AID 624255, 2012;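 active = mean inhibition above about 93%, with at least 55% of replicates each passing it, limit read from the data, passing the limit was not always enough; inconclusive = only one of those two conditions holds; inactive = neither condition holds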
T cruzi growth-2 – T. cruzi intracellular proliferation inhibitors, confirmation, cell-based, NIH3T3 host, beta-gal parasite, luminescence, cherry-pick; shares compounds with T cruzi growth-1; T. cruzi beta-gal in NIH3T3, GalScreen luminescence, 90 h; inhibition, % at 8.35 µM; actives 72% (n = 5,600); AID 651739, 2012;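 active = mean replicate inhibition above about 95% and at least 55% of replicates individually reaching it, limit read from the data; inconclusive = only one of the two criteria is met; inactive = neither criterion is met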
T cruzi growth-3 – inhibitors of intracellular T. cruzi replication, confirmation, NIH3T3 host cells, beta-gal parasites, cherry-pick, set 2; actives 21% (n = 5,600); AID 651740, 2012; inhibition, % at 2.09 µM; T. cruzi beta-gal in NIH3T3, GalScreen luminescence, 90 h; shares compounds with T cruzi growth-1;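 active = mean inhibition above about 95%, with at least 55% of replicates also reaching it, limit read from the data; inconclusive = meets just one of the two conditions; inactive = meets neither condition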;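 note: plate controls were neutral control median for no effect and positive control median for full effect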
3T3 cytotox – cytotoxicity in mouse NIH/3T3 fibroblasts, confirmation, cytotoxicity control for T. cruzi proliferation inhibitor project, cell-based, cherry-pick, single point | actives 14% (n = 5,600) | cytotoxicity (signal decrease), % at 8.35 µM | shares compounds with T cruzi growth-1 | AID 651742, 2012 | NIH/3T3 viability, CellTiter-Glo ATP luminescence, 90 h;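 active = mean signal decrease across replicates above about 35% based on untreated-well scatter, with enough replicates individually passing, limit read from the data; inconclusive = no rule stated though some were filed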;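 note: 0% = median of neutral control wells and 100% = median of positive control wells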
NIH3T3 tox 2 – NIH/3T3 fibroblast cytotoxicity, confirmation, cytotoxicity control, cell-based, cherry-pick, single point, set 2. shares compounds with T cruzi growth-1. NIH/3T3 viability, CellTiter-Glo ATP luminescence, 90 h. inhibition, % at 24.9 µM. actives 56% (n = 5,600). AID 651744, 2012;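 active = mean loss of cell viability signal at or above a set limit, and enough replicates individually reaching it; inconclusive = meets only the mean limit or only the replicate share; inactive = meets neither condition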;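 note: 0% = median of neutral control wells and 100% = median of positive control wells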
An asterisk follows results filed as active; ? = inconclusive; · = no result shown; ! = a repeat was not active.

SMILES	C diff HTS	Pf Dd2 inh	T cruzi growth-1	T cruzi growth-2	T cruzi growth-3	3T3 cytotox	NIH3T3 tox 2
C[C@@H]1CCCCO[C@H](CN(C)S(=O)(=O)c2ccc(Cl)cc2)[C@H](C)CN([C@H](C)CO)C(=O)c2cc(NS(=O)(=O)c3ccc(Cl)cc3)ccc2O1	4.2	-65.9	107.8*	101.1*	116.2*	9.8	-14.6
COc1ccc(CN(C)C[C@H]2Oc3c(NC(=O)Nc4ccc(C(F)(F)F)cc4)cccc3C(=O)N([C@@H](C)CO)C[C@@H]2C)cc1	18.2	-0.4	·	·	·	·	·
C[C@H]1CCCCO[C@@H](CN(C)C(=O)Nc2ccc(C(F)(F)F)cc2)[C@@H](C)CN([C@@H](C)CO)C(=O)c2cc(NC(=O)Nc3ccc4c(c3)OCO4)ccc2O1	3.0	-7.8	121.1*	104.8*	109.4*	-4.8	4.2
COCC#Cc1ccc([C@H]2[C@@H](CO)N3CCCCN(C(=O)NC4CCCC4)C[C@H]23)cc1	-2.7	-3.5	76.3	·	·	·	·
CC(C)c1cn(CC[C@@H]2CC[C@H](NC(=O)c3cccc(F)c3)[C@H](CO)O2)nn1	·	12.5	-15.9	·	·	·	·
Cc1ccc(-c2ccc3c(c2)O[C@H](CN(C)C(=O)NC(C)C)[C@H](C)CN([C@H](C)CO)S3(=O)=O)cc1	-3.8	20.4	31.7	·	·	·	·
COCC(=O)N1CCCCN2[C@H](CO)[C@H](c3ccc(-c4ccc(C)cc4)cc3)[C@H]2C1	-8.0	-0.4	101.6*	78.0	-3.8	-6.8	28.7*
C[C@@H]1CN([C@H](C)CO)S(=O)(=O)c2ccc(C#Cc3ccccc3)cc2O[C@H]1CN(C)C(=O)Nc1ccc2c(c1)OCO2	-6.4	-70.8	91.7*	107.8*	95.9*!	16.1	31.9*
CN1[C@H](C(=O)NCc2ccccc2F)[C@@H](CO)[C@@H]2Cn3c(ccc(C4=CCCC4)c3=O)[C@@H]21	-2.3	·	57.7	·	·	·	·
Cn1cnc(S(=O)(=O)N[C@@H]2CC[C@@H](CC(=O)Nc3ccc(-c4ccccc4)cc3)O[C@@H]2CO)c1	-2.7	-6.5	59.1	·	·	·	·
Cc1ccc(S(=O)(=O)N(C)C[C@@H]2OCCCC[C@H](C)Oc3ccc(NS(=O)(=O)c4ccc(Cl)cc4)cc3C(=O)N([C@H](C)CO)C[C@H]2C)cc1	2.3	-50.3	91.4	·	·	·	·
C[C@@H]1CN([C@H](C)CO)S(=O)(=O)c2ccc(C#CC(C)(C)O)cc2O[C@H]1CN(C)Cc1ccc(-c2ccccc2)cc1	14.6	-84.0*	120.6*	89.5	109.7*	118.2*	107.0*
COCCNC(=O)C[C@H]1CC[C@H]2[C@@H](COC[C@H](O)CN2Cc2cccc(-c3ccncc3)c2)O1	8.4	-6.6	78.1	·	·	·	·
CCCC#Cc1cnc2c(c1)C(=O)N([C@H](C)CO)C[C@@H](C)[C@@H](CN(C)C(=O)c1ccc(F)cc1)O2	5.5	-20.0	34.9	·	·	·	·
COc1ccccc1-c1ccc(C2[C@@H]3CN(S(=O)(=O)c4ccccc4OC)C[C@H]2N3)cc1 (some centres undefined)	-4.3	-34.8	·	·	·	·	·
COc1cccc(-c2ccc([C@H]3[C@H](CO)N4CCCCN(C(=O)NC(C)C)C[C@@H]34)cc2)c1	-12.5	22.5	108.2*	109.7*	81.1	37.1*	31.2*
CN(C)C(=O)C[C@H]1CC[C@H](NC(=O)NC2CCCCC2)[C@@H](CO)O1	0.2	6.8	·	·	·	·	·
CC(C)CC#Cc1ccc2c(c1)O[C@@H](CN(C)Cc1ccccc1F)[C@@H](C)CN([C@@H](C)CO)S2(=O)=O	·	-33.1	127.0*	92.1	112.0*	-0.5	104.8*
COc1ccccc1CNC(=O)C[C@H]1CC[C@@H]2[C@H](COC[C@@H](O)CN2Cc2ccccc2)O1	5.2	-1.8	·	·	·	·	·
O=C(C1CCOCC1)N1CC[C@@H]2[C@H]1c1cc(-c3ccc(F)cc3)ccc1N[C@@H]2CO	-5.6	3.9	104.7*	?	81.8	-9.4	23.0
C[C@@H]1CN([C@@H](C)CO)C(=O)c2cc(NS(=O)(=O)c3ccccc3)ccc2O[C@@H](C)CCCCO[C@@H]1CN(C)C(=O)Nc1ccc(C(F)(F)F)cc1	1.6	-76.2	?	104.5*	74.2	20.3	43.2*
CCCN1C[C@@H](C)[C@@H](OC)CN(C)C(=O)c2cc(NC(=O)Nc3cccc(OC)c3)ccc2OC[C@H]1C	·	·	50.1	·	·	·	·
C[C@@H]1CN([C@H](C)CO)C(=O)c2cc(-c3ccc(F)cc3)cnc2O[C@@H]1CN(C)C(=O)c1ccccc1F	8.1	-22.7	10.0	·	·	·	·
O=C(N[C@@H]1CC[C@@H](CC(=O)N2CCOCC2)O[C@H]1CO)c1cccc(F)c1	·	6.1	-13.1	·	·	·	·
C[C@H]1CN([C@@H](C)CO)C(=O)c2cccc(NC(=O)NC3CCCCC3)c2O[C@H]1CN(C)Cc1ccc(-c2ccccc2)cc1	2.6	9.0	74.4	·	·	·	·
O=C(C[C@H]1C[C@@H]2c3cc(NC(=O)CC4CC4)ccc3O[C@@H]2[C@@H](CO)O1)NCc1cccnc1	-3.7	-4.3	48.9	·	·	·	·
O=C(c1ccc2c(c1)OCO2)N1C[C@H]2[C@@H](c3ccccc31)[C@H](CO)N2Cc1ccc2c(c1)OCO2	8.9	-12.0	43.3	·	·	·	·
CCNC(=O)[C@@H]1[C@@H](CO)[C@@H]2Cn3c(ccc(-c4ccccc4)c3=O)[C@@H]2N1Cc1ccc2c(c1)OCO2	-0.9	3.2	101.9*	100.8*	0.0	-30.8	21.9
Cc1ccc(S(=O)(=O)N[C@@H]2C=C[C@H](CC(=O)NCc3ccc(Cl)c(Cl)c3)O[C@@H]2CO)cc1	-8.7	-23.4	·	·	·	·	·
COc1cccc(S(=O)(=O)N2CCCCN3[C@H](CO)[C@H](c4ccc(C#CC5CC5)cc4)[C@@H]3C2)c1	12.0	28.6	104.6	·	·	·	·
